According to ChEMBL document CHEMBL4513216, “Probing the Open Global Health Chemical Diversity Library for Multistage-Active Starting Points for Next-Generation Antimalarials” (ACS Infect Dis, 2020):
Screen size: about 65,000 compounds; about 2,100 (3.2%) showed an effect of 50% or more. The median lay at about -52%. The list comes from a sample in which strong results are over-represented; it also holds similar structures and randomly drawn compounds.

Test system: Plasmodium falciparum
Test: Screen against P. falciparum Asexual Blood Stage (ABS), at 5uM
Type: functional, Dd2
Conditions: tested at 5 uM

| Compound | INHIBITION [%] |
| --- | --- |
| c1ccc(COC[C@@H]2CCC[C@@]23CNCCO3)nc1 | 48.6 |
| O=C(Nc1ccccc1)[C@H]1CN2CC[C@H]1C[C@@H]2Cn1cc(CCO)nn1 | -52.4 |
| Cc1cc(CN2CC[C@H]3C[C@H](C(=O)N(C)C)O[C@@H]3C2)no1 | -20.9 |
| COC1CCC[C@@H]2CN(Cc3csc(C)n3)C[C@H]12 (some centres undefined) | 24.8 |
| Cc1noc(C)c1CN1C[C@H](OCC2CC2)[C@H]2COC[C@H]21 | -54.7 |
| Cc1ccc(N2C[C@@H]3CN(Cc4ccoc4)CCO[C@@H]3C2)nn1 | -14.1 |
| CCOC[C@@H]1CCC[C@@]12CN(Cc1cccnc1)CCO2 | -129 |
| CCOCC(O)CN1CCN(C(=O)Cc2ccc3c(c2)CCC3)CC1 (centres undefined) | 69.6 |
| Cc1cnc(N2CCN3C[C@H](OCc4ccccn4)C[C@H]3C2)nc1 | -24.1 |
| CCN1CCC2(CC1)CC(NCc1ccncc1)c1ccccc1O2 (centres undefined) | 77.7 |
| COc1ccc(CN2CC[C@@H](O)[C@@H]2Cc2ccccc2)cc1 | 80.7 |
| CC(C)CNC(=O)[C@H]1C[C@H]2CN(Cc3cccnc3)C[C@@H]1O2 | -30.9 |
| CCc1cc(CN(Cc2cccnc2)C2CN3CCC2CC3)on1 (centres undefined) | 3.06 |
| Cc1cccc(CN2CCC3(CCN(c4cccnc4)C3=O)C2)n1 (centres undefined) | -18.3 |
| Cc1cc(CNC(=O)CCc2ccc(S(N)(=O)=O)cc2)no1 | -28.2 |
| Cc1cccc(CN2C[C@@H]3COC[C@]3(COCC(=O)N(C)C)C2)n1 | -104 |
| Cc1cc(-c2ccc(C(C)N3CCCCC3)cc2)cnc1N (centres undefined) | 91 |
| COCCN1CCO[C@H]2CCN(C(=O)c3ccnnc3)CC[C@@H]21 | -39.1 |
| Cc1noc(C)c1CN1CC[C@@H]2O[C@H](COCC(C)C)CC[C@@H]21 | -31.3 |
| CCn1ccnc1CN1CCCC(CO)(Cc2cccc(Cl)c2)C1 (centres undefined) | 76.8 |
| CN(C)C[C@]12COC[C@H]1CN(Cc1ccccn1)C2 | -39.8 |
| c1c[nH]c2nc(C3CCCNC3)nc-2c1 (centres undefined) | -172 |
| CNCC[C@H]1CC(C)(C)Oc2ccc(OC)cc21 | 73.8 |
| CC(C)Cc1ncc2c(n1)CN(C(=O)c1ccc(CN3CCCC3)o1)C2 | 70.3 |
| Fc1ccccc1CO[C@@H]1C[C@H]2CN(c3ncccn3)CCN2C1 | -67.9 |
| Cc1ccc2nc(CN(C)Cc3n[nH]c4c3CCCCC4)[nH]c2c1C | 85.8 |

| Compound | INHIBITION [%] |
| --- | --- |
| COc1cccc(-c2nc(CNCCCn3cccn3)cs2)c1 | 76.3 |
| Cc1nc2c(c(NC3CCN(Cc4ccccc4)CC3)n1)CCNCC2 | 78.7 |
| Clc1cccc2c3c([nH]c12)CCN(Cc1cc2n(n1)CCCNC2)C3 | 89.7 |
| Cc1c(C(C)NC2CCN(C(C)C)CC2)cnn1-c1ccc(F)cc1F (centres undefined) | 79.9 |
| O=C(Nc1ccc(F)cc1)N1CCC(CO)(Nc2ccccc2)CC1 | -40.85 |
| CNS(=O)(=O)CC(=O)NC(C)Cc1ccc(Br)cc1 (centres undefined) | -89.6 |
| COCCO[C@@H]1C[C@H]2CN(C(=O)c3ccc(C)nc3)CCN2C1 | -15.2 |
| O=C1NCc2ccccc2CC12CCN(Cc1ccncc1Cl)C2 (centres undefined) | -32 |
| O=S1(=O)CCC(n2cc(C3=CCN(CCn4cccc4)CC3)cn2)C1 (centres undefined) | -22.4 |
| Cc1nc(CO[C@@H]2CC[C@H]3[C@H]2OCCN3Cc2cccnc2)cs1 | -22.1 |
| CC(C)n1cc(C(=O)NC2CN3CCC2CC3)c2ccccc21 (centres undefined) | -24.9 |
| NCC1(c2cccc(C(F)(F)F)c2)CCCCC1 | 2.74 |
| Cc1ccc(C(=O)N2C[C@H]3CN(Cc4csc(C)n4)C[C@H]3C2)cn1 | -173 |
| O=C(c1cc(-n2cnnn2)ccc1Cl)N1CCC2(CC1)OCCO2 | -29.7 |
| CCn1ccnc1CN1CCCC1C(=O)Nc1nccs1 (centres undefined) | 85 |
| c1cnc(N2CC3(CCN(Cc4cccnc4)C3)C2)nc1 | -85.5 |
| CN1CCCC(c2cncc(C(=O)NCc3ccccc3Cl)n2)C1 (centres undefined) | 72.4 |
| CN(C)CCN1CCN(Cc2ccco2)Cc2cccnc21 | 11.9 |
| COCc1cn(C[C@H]2CC3CCN2C[C@@H]3C(=O)Nc2ccccc2)nn1 (some centres undefined) | -106 |
| COc1cc(C2SCC(=O)Nc3ccsc32)cc(OC)c1OC (centres undefined) | -0.914 |
| Cc1ccc(NCCCNC(=O)C2CCCN(Cc3ccco3)C2)nc1 (centres undefined) | 70.6 |
| NCC1CCN(c2nc(C3CCCC3)nc3c2CCNCC3)C1 (centres undefined) | 93.5 |
| Cc1cc(NC2CC3(CCN(Cc4csc(C)n4)C3)C2)ncn1 (centres undefined) | -142 |
| Cc1ncc2c(n1)CCCC2NC(=O)c1cnn(Cc2ccccc2)c1 (centres undefined) | -115 |
| COCC(=O)NC[C@H]1C[C@@H]2CCN1C[C@@H]2c1cc(-c2cccs2)nn1C | -43.2 |
| COc1cc(N2C[C@H]3CCN(CCN4CCCC4)C[C@H]3C2)ncn1 | -52.5 |

| Compound | INHIBITION [%] |
| --- | --- |
| Cc1cc(CN2C[C@@H]3CC[C@H]2CN(Cc2[nH]cnc2C)C3)on1 | -63.7 |
| Clc1ccccc1C1(c2ccnc(C3CCCC3)n2)CCNCC1 | 83 |
| COc1ncc(CN2CCC3(CCCN(CC4CCC4)C3)C2)cn1 (centres undefined) | -57.4 |
| Cc1nc(C2(NCc3cccc(F)c3F)CCCCC2)no1 | -42.2 |
| Cc1ccc(Oc2cc(F)ccc2O[C@@H]2CCC[C@@H](N)[C@H]2O)cc1 | 91.1 |
| Cc1nc(CN2CCCC(CCc3ccccc3C(F)(F)F)C2)no1 (centres undefined) | 45.9 |
| CN(CCCO)Cc1cc(Cl)ccc1OCC(O)CN1CCCCCC1 (centres undefined) | 90.7 |
| O=C(c1ccc(-n2cccn2)nc1)N1CCC(c2ccc(O)cc2)CC1 | 75.1 |
| CO[C@@H]1CCN(Cc2ccoc2)C[C@@H]1Cc1ccccc1 | 89 |
| Cn1cc(CN2CC[C@@H]3[C@@H]2CCN3C(=O)Cc2cccc(F)c2)cn1 | -39.1 |
| Cc1cc(C)n2nc(C(=O)N[C@H]3C[C@H]4CN(C)CCN4C3)cc2n1 | -13.9 |
| CCCc1nc(CNC(C)Cn2cccn2)cs1 (centres undefined) | -91.5 |
| CCc1ccc(CN2C[C@H](OC)[C@H]3COC[C@H]32)o1 | -53 |
| CC(=O)N1CCOCC2(CCCNC2)C1 (centres undefined) | -96.3 |
| N#Cc1ccc(NC2CCN(c3ncccn3)CC2)cc1C(F)(F)F | 5.54 |
| COC(=O)NCCC(=O)NC(C)Cc1ccccc1Br (centres undefined) | -138 |
| Cc1nn(CCNC(C)Cn2ccnc2)c(C)c1Cl (centres undefined) | 0.358 |
| OCCN1CCN(Cc2cc3c(cc2Br)OCCO3)CC1 | 1.48 |
| CSc1ncc(CN2C[C@@H]3CC[C@H]2CN(C2CCOCC2)C3)cn1 | -18.2 |
| CCOc1ncccc1C(=O)N1CCN(C)C2(CCN(C)CC2)C1 | 10.3 |
| Cc1noc(C)c1CN1C[C@@H]2COC[C@@H](C(=O)N3CCCO3)[C@@H]2C1 | -40.4 |
| O=C1C[C@H]2[C@@H](CCN2Cc2ccccn2)N1CCN1CCOCC1 | 27.7 |
| CN(C)CCNC(=O)C1Cc2nc(-c3ccccc3)sc2N1CC1CC1 (centres undefined) | 89.7 |
| CNc1nc(C(=O)N2C[C@@H]3CCN(C)[C@@H]3C2)cs1 | -94.9 |
| CN1CCN(c2ccccc2CNC(=O)Cc2ccccc2F)CC1 | 77 |
| Cc1ccc(N2C[C@@H]3OCCN(Cc4c(C)noc4C)[C@@H]3C2)nn1 | 6.3 |

| Compound | INHIBITION [%] |
| --- | --- |
| O=C1OCCC1N1CCN(C(=O)Cc2c[nH]c3ccccc23)CC1 (centres undefined) | -131 |
| O=C(c1nn(-c2ccccc2F)cc1O)N1CCC2(CC1)OCCO2 | -12.3 |
| CCN1CCC2(CC1)NC(=O)c1cc(Br)ccc1-n1nnnc12 | -47.7 |
| c1cnc(N2CCO[C@@H]3CN(Cc4ccoc4)C[C@@H]3C2)nc1 | -30.5 |
| CC(C)c1nc(CN2CCN(C(=O)Cc3ccccc3Cl)CC2)no1 | 10.3 |
| C[C@@H]1C[C@H]2CN(Cc3nccs3)C[C@H]2O1 | -77.8 |
| Nc1ncccc1CN1C[C@H]2CC[C@@H](C1)N(CC1CC1)C2=O | -61.3 |
| Cc1cccc(CO[C@@H]2C[C@H]3CN(c4ncccn4)CCN3C2)n1 | -75.8 |
| CNC(=O)[C@H]1C[C@@H]2CN(C(=O)c3ccncc3F)C[C@@H]2N1C | -96.9 |
| CN(c1ncnc2ccccc12)C1CCCN(c2cccnn2)C1 (centres undefined) | 74.4 |
| O=C(c1ccncc1)N1CCN2C[C@H](Oc3cncnc3)C[C@H]2C1 | -105 |
| CN(C)C[C@H]1C[C@@H]2CN(Cc3ccco3)C[C@@H]2O1 | 38.9 |
| Cc1cnc(N2CCC[C@@H]3CN(CC(=O)N(C)C)C[C@@H]32)nc1 | -22.5 |
| CNC(=O)CN1CCOCC2(CCCN(Cc3cccnc3)C2)C1 (centres undefined) | -8.58 |
| O=C(c1ccc[nH]1)N1CCC2(CCCN2Cc2cccnc2)CC1 | -9.26 |
| O=C(Cc1cccs1)N1C[C@@H]2OCCN(CC3CCCC3)[C@@H]2C1 | -96.4 |
| Cc1csc(CN2C[C@@H]3CN(C)CCO[C@@H]3C2)n1 | -19.5 |
| CCOc1cccc(CNC(C)c2ccc(-n3ccnc3)cc2)c1O (centres undefined) | 75 |
| CC(C)(C)c1cn2c(n1)C(CNCc1cnn3ccccc13)CCC2 (centres undefined) | 80 |
| CC(C)N1CCC2(CC1)CC(NCc1ccccn1)c1ccccc1O2 (centres undefined) | 70.7 |
| CC(NC1CCCC1)c1ccccc1-n1cccn1 (centres undefined) | 81 |
| Cc1cccc(-c2ncc(CNC(C)Cc3ccncc3)cn2)c1 (centres undefined) | -115 |
| CCC(O)Cn1cc(C2=CCN(Cc3ccc(OC)cc3)CC2)cn1 (centres undefined) | 68.7 |
| CCC(O)CN1CCN(C(=O)Cc2cc(C)ccc2OC)CC1 (centres undefined) | -68.2 |
| c1ccc(CO[C@@H]2CN(Cc3nccs3)[C@@H]3COC[C@@H]32)nc1 | -84.8 |
| C[C@H]1C[C@H]2CN(Cc3ccccn3)CC[C@@H]2O1 | -8.95 |
